# Results: the supplement of paper PMC8728848
# The sample as a whole holds a higher share of the strongest signals than the screen did.
# B1: Blon0732mut (Bifidobacterium longum) (protein)
# chain: MPTSEHKADDATRHLTLIPAPVTLEYTHGTALIGPLVTIEDADQSWETLPIEQLSDELRHRYGVTVLRRRTHGTVISLGLDSRLAHDEYTLDVSESEGIRVRGGGESGLRYGLQTLRQIIGQTSRAIPCLHIQDKPAFAVRAYSLDVTRGRVPTMEFLTWFVDQLALYKYNQFQLYVEHAFAFVELSEAWRGTDPLTAADITYLDEYCARRGIELVPSLATFGHMYMNLRTREHRGLGEFPEDADRPFSFIERMEHHTLNAADPKAHDFASRLIEEYAPLFRSKSFNIGGNETFDLGRGRSAQDAPEAGRDELYAGFVRDLCETLARHGRQPMLWADIALESPRTMDLLPGDITMLNWMYEPQIDESKIQTIATQGRRQFVCPAVRAWSRFFPDYAGAWLNTYHMALAGTKYDAEGMVVTDWGDYGHVNDPRLSVPGLCYGAQNAWNPIEIDAHEMNRRISALVYGDESGRIMDCLARIDSDGVSFPWDLAVQVLELEYGSGTGALNMDVAACMERSSGGKLTLDRTLGCDDARRRMLQWNRERIERRRDCDQVLRDCGDAFAGLDKGGLTAEFLSVMLDGQRLFNELGEELLALADGKDVGSGANRLAADLELWFERYRAQWLSVGRHAELARIAHVVWSLADILRRGAL
# What was measured:
# Assay in all cases: glycan array binding signal (z-score within array); higher = stronger binding
# Conditions in all cases: glycan notation: IUPAC condensed, linker removed
# Gal3S(b1-4)GlcNAc = target: Gal3S(b1-4)GlcNAc
# Outline: (§1)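 The binding signal is a Z-score computed within each array. Data were drawn from 3228 arrays in the Consortium for Functional Glycomics database, restricted to those with a known protein sequence. Scores were averaged over arrays of the same protein sequence at different concentrations or buffers, and over linkers, and negative values can be taken as non-binding.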
# [1] = target: Gal3S(b1-4)[Fuc(a1-3)]Glc6S
# Outline: as §1
# [2] = target: Gal3S(b1-4)[Fuc(a1-3)]GlcNAc
# Outline: as §1
# Gal4S6S(b1-4)GlcNAc = target: Gal4S6S(b1-4)GlcNAc
# Outline: as §1
# [3] = target: GalNAc(b1-4)GlcNAc(b1-2)Man
# Outline: as §1
# GalNAc(b1-4)GlcNAc6S = target: GalNAc(b1-4)GlcNAc6S
# Outline: as §1
# [4] = target: GlcNAc(b1-2)Man(a1-3)[GlcNAc(b1-4)][GlcNAc(b1-2)Man(a1-6)]Man(b1-4)GlcNAc(b1-4)[Fuc(a1-6)]GlcNAc
# Outline: as §1
# GlcNAc(b1-3)Fuc = target: GlcNAc(b1-3)Fuc
# Outline: as §1
# [5] = target: GlcNAc(b1-3)Gal(b1-4)GlcNAc(b1-2)[GlcNAc(b1-3)Gal(b1-4)GlcNAc(b1-6)]Man(a1-6)[GlcNAc(b1-3)Gal(b1-4)GlcNAc(b1-2)Man(a1-3)]Man(b1-4)GlcNAc(b1-4)GlcNAc
# Outline: as §1
# [6] = target: GlcNAc(b1-3)[GlcNAc(b1-4)][GlcNAc(b1-6)]GlcNAc
# Outline: as §1
# [7] = target: GlcNAc(b1-4)GlcNAc(b1-4)GlcNAc
# Outline: as §1
# [8] = target: GlcNAc(b1-6)Gal(b1-4)GlcNAc
# Outline: as §1
# [9] = target: Man(a1-3)[Man(a1-6)]Man(b1-4)GlcNAc(b1-4)GlcNAc
# Outline: as §1
# [10] = target: Neu5Ac(a2-3)Gal(b1-3)GalNAc(b1-4)[Neu5Ac(a2-8)Neu5Ac(a2-3)]Gal(b1-4)Glc
# Outline: as §1
# [11] = target: Neu5Ac(a2-3)Gal(b1-3)GlcNAc
# Outline: as §1
# [12] = target: Neu5Ac(a2-3)Gal(b1-3)GlcNAc(b1-4)Gal(b1-4)Glc
# Outline: as §1
# [13] = target: Neu5Ac(a2-3)Gal(b1-3)[Fuc(a1-4)]GlcNAc(b1-3)Gal(b1-3)[Fuc(a1-4)]GlcNAc
# Outline: as §1
# [14] = target: Neu5Ac(a2-3)Gal(b1-3)[Fuc(a1-4)]GlcNAc(b1-3)Gal(b1-4)[Fuc(a1-3)]GlcNAc
# Outline: as §1
# [15] = target: Neu5Ac(a2-3)Gal(b1-4)[Fuc(a1-3)]GlcNAc(b1-3)GalNAc
# Outline: as §1
# [16] = target: Neu5Ac(a2-3)Gal(b1-4)[Fuc(a1-3)]GlcNAc(b1-6)[Gal(b1-3)]GalNAc
# Outline: as §1
# [17] = target: Neu5Ac(a2-6)Gal(b1-4)GlcNAc(b1-3)Gal(b1-4)[Fuc(a1-3)]GlcNAc(b1-3)Gal(b1-4)[Fuc(a1-3)]GlcNAc
# Outline: as §1
# [18] = target: Neu5Ac(a2-6)Gal(b1-4)GlcNAc(b1-6)[Gal(b1-3)]GalNAc
# Outline: as §1
# [19] = target: Neu5Gc(a2-3)Gal(b1-3)GlcNAc
# Outline: as §1
# Neu5Gc(a2-3)Gal(b1-4)Glc = target: Neu5Gc(a2-3)Gal(b1-4)Glc
# Outline: as §1
binder,measurement,setting,value
B1,glycan array binding signal (z-score),Gal3S(b1-4)GlcNAc,-0.019
same,glycan array binding signal (z-score),[1],4.3
same,glycan array binding signal (z-score),[2],3.42
same,glycan array binding signal (z-score),Gal4S6S(b1-4)GlcNAc,2.26
same,glycan array binding signal (z-score),[3],0.028
same,glycan array binding signal (z-score),GalNAc(b1-4)GlcNAc6S,-0.46
same,glycan array binding signal (z-score),[4],-0.15
same,glycan array binding signal (z-score),GlcNAc(b1-3)Fuc,-1.38
same,glycan array binding signal (z-score),[5],3.03
same,glycan array binding signal (z-score),[6],5.26
same,glycan array binding signal (z-score),[7],-0.223
same,glycan array binding signal (z-score),[8],0.074
same,glycan array binding signal (z-score),[9],-0.261
same,glycan array binding signal (z-score),[10],3.81
same,glycan array binding signal (z-score),[11],-0.428
same,glycan array binding signal (z-score),[12],0.176
same,glycan array binding signal (z-score),[13],-0.898
same,glycan array binding signal (z-score),[14],-0.002
same,glycan array binding signal (z-score),[15],2.5
same,glycan array binding signal (z-score),[16],0.262
same,glycan array binding signal (z-score),[17],2.6
same,glycan array binding signal (z-score),[18],0.982
same,glycan array binding signal (z-score),[19],-0.667
same,glycan array binding signal (z-score),Neu5Gc(a2-3)Gal(b1-4)Glc,2.58
